Data from PubChem BioAssay AID1159580 (chemical genetic matrix, 2015).
Out of some 5,500 compounds screened, about 2,000 (36%) were called active. About 18% were inconclusive and are not listed. Cut-off read from the data, not from the text of the source: active = normalized growth mostly below about 0.91 (no sharp cut-off); inconclusive = no clear call, values can overlap the other calls; inactive = mostly above about 0.92. Some of the results follow.

Test: chemical genetic growth profiling, strain panel (AID 1159580);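 note: tested at 20 µM; growth read once vehicle control cultures reached saturation at 30 °C; 1 = growth at the plate median or of vehicle wells; lower values mean less growth of the strain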
Details: S. cerevisiae deletion strains, growth OD
[1] = locus YDL101C, strain DUN1, stronger effect = lower value
[2] = locus YDR150W, strain NUM1, stronger effect = lower value
[3] = locus YGR078C, strain PAC10, stronger effect = lower value
[4] = locus YHR030C, strain SLT2, stronger effect = lower value
[5] = locus YJR075W, strain HOC1, stronger effect = lower value
[6] = locus YMR263W, strain SAP30, stronger effect = lower value
[7] = locus YNL128W, strain TEP1, stronger effect = lower value
[8] = locus YNL153C, strain GIM3, stronger effect = lower value
[9] = locus YNL322C, strain KRE1, stronger effect = lower value
[10] = locus YPL055C, strain LGE1, stronger effect = lower value
[11] = locus YAL040C, strain CLN3, stronger effect = lower value
[12] = locus YCL061C, strain MRC1 (second series), stronger effect = lower value
[13] = locus YDR363W, strain ESC2, stronger effect = lower value
[14] = locus YER002W, strain NOP16, stronger effect = lower value
[15] = locus YMR307W, strain GAS1, stronger effect = lower value
[16] = locus YNL175C, strain NOP13, stronger effect = lower value
[17] = locus YNL197C, strain WHI3, stronger effect = lower value
[18] = locus YNL224C, strain SQS1, stronger effect = lower value
[19] = locus YOR083W, strain WHI5 (second series), stronger effect = lower value

Measured: normalized growth

CCCC(C)(SCC(=O)O)SCC(=O)O
inactive: locus YAL013W, strain DEP1, stronger effect = lower value 1 | locus YBR229C, strain ROT2, stronger effect = lower value 1 | [1] 1.09 | [2] 1.03 | locus YEL061C, strain CIN8, stronger effect = lower value 0.951 | [3] 1.02 | [4] 1.03 | locus YHR087W, strain rtc3, stronger effect = lower value 0.98 | locus YJL187C, strain SWE1, stronger effect = lower value 1 | locus YJR043C, strain POL32, stronger effect = lower value 1.01 | [5] 1.04 | locus YKL190W, strain CNB1, stronger effect = lower value 0.992 | locus YLR039C, strain RIC1, stronger effect = lower value 0.981 | locus YLR058C, strain SHM2 (second series), stronger effect = lower value 0.984 | locus YLR085C, strain ARP6, stronger effect = lower value 1.02 | locus YLR262C, strain YPT6, stronger effect = lower value 1.02 | locus YML094W, strain GIM5, stronger effect = lower value 0.993 | locus YMR219W, strain ESC1, stronger effect = lower value 0.999 | [6] 1.01 | [7] 0.985 | [8] 1.04 | locus YNL298W, strain CLA4 (second series), stronger effect = lower value 1.02 | [9] 0.993 | locus YNR030W, strain Alg12, stronger effect = lower value 1.01 | locus YOL006C, strain TOP1, stronger effect = lower value 1 | [10] 1 | locus YPL241C, strain CIN2, stronger effect = lower value 1.05 | locus YPR135W, strain CTF4, stronger effect = lower value 1.08

CCCCCCCCCCCCCCSCC(=O)O
active: [19] 0.825
inactive: [11] 0.97 | [12] 1.01 | [2] 0.997 | [13] 0.993 | [14] 0.937 | [3] 0.998 | locus YGR229C, strain SMI1, stronger effect = lower value 0.959 | [5] 0.99 | [6] 1 | [15] 0.992 | [16] 0.938 | [17] 0.957 | [18] 0.954 | [10] 0.955

N#CC(Cc1ccc(O)c(O)c1)C(=O)N1CCc2ccccc21 (stereo not drawn)
inactive: [11] 0.961 | [12] 0.986 | [2] 0.997 | [13] 0.97 | [14] 1.01 | [5] 0.995 | [15] 0.986 | [7] 0.996 | [8] 0.977 | [16] 0.999 | [17] 1.02 | [18] 0.994 | [9] 0.952 | [19] 0.965

C=CC(=O)N1CCc2cc([N+](=O)[O-])ccc21
inactive: locus YJL128C, strain PBS2, stronger effect = lower value 0.842 | locus YPR111W, strain DBF20, stronger effect = lower value 0.887
active: locus YAR019C, strain CDC15, stronger effect = lower value 0.735 | locus YBL105C, strain PKC1, stronger effect = lower value 0.778 | locus YBR135W, strain CKS1, stronger effect = lower value 0.766 | locus YBR136W, strain MEC1, stronger effect = lower value 0.764 | locus YBR160W, strain CDC28, stronger effect = lower value 0.791 | locus YDL017W, strain CDC7, stronger effect = lower value 0.8 | locus YDL028C, strain MPS1, stronger effect = lower value 0.796 | [1] 0.789 | locus YDL108W, strain KIN28, stronger effect = lower value 0.798 | locus YDL132W, strain cdc53, stronger effect = lower value 0.725 | locus YDL214C, strain PRR2, stronger effect = lower value 0.37 | locus YDR052C, strain DBF4, stronger effect = lower value 0.827 | locus YDR054C, strain cdc34, stronger effect = lower value 0.689 | locus YDR226W, strain ADK1, stronger effect = lower value 0.839 | locus YDR477W, strain SNF1, stronger effect = lower value 0.335 | locus YER123W, strain YCK3, stronger effect = lower value 0.236 | locus YER133W, strain GLC7, stronger effect = lower value 0.275 | locus YFL009W, strain cdc4, stronger effect = lower value 0.739 | locus YFL029C, strain CAK1, stronger effect = lower value 0.72 | locus YFR003C, strain YPI1, stronger effect = lower value 0.807 | locus YFR019W, strain FAB1, stronger effect = lower value 0.369 | locus YFR028C, strain CDC14, stronger effect = lower value 0.805 | locus YGR040W, strain KSS1, stronger effect = lower value 0.287 | locus YGR052W, strain FMP48, stronger effect = lower value 0.308 | locus YGR092W, strain DBF2, stronger effect = lower value 0.12 | [4] 0.253 | locus YHR079C, strain IRE1, stronger effect = lower value 0.255 | locus YHR082C, strain KSP1, stronger effect = lower value 0.263 | locus YHR205W, strain SCH9, stronger effect = lower value 0.228 | locus YIL147C, strain SLN1, stronger effect = lower value 0.794 | locus YJL095W, strain BCK1, stronger effect = lower value 0.276 | locus YJL157C, strain FAR1, stronger effect = lower value 0.315 | locus YJR016C, strain ILV3, stronger effect = lower value 0.742 | locus YJR066W, strain TOR1 (second series), stronger effect = lower value 0.24 | locus YJR066W, strain TOR1, stronger effect = lower value 0.274 | locus YKL048C, strain ELM1, stronger effect = lower value 0.556 | locus YKL067W, strain YNK1, stronger effect = lower value 0.35 | locus YKL101W, strain HSL1, stronger effect = lower value 0.46 | locus YKL193C, strain SDS22, stronger effect = lower value 0.729 | locus YKL203C, strain TOR2, stronger effect = lower value 0.355 | locus YLR113W, strain HOG1, stronger effect = lower value 0.247 | locus YLR133W, strain CKI1, stronger effect = lower value 0.409 | locus YLR403W, strain SFP1, stronger effect = lower value 0.271 | locus YML070W, strain DAK1, stronger effect = lower value 0.311 | locus YMR001C, strain CDC5, stronger effect = lower value 0.744 | locus YMR205C, strain PFK2 (second series), stronger effect = lower value 0.424 | locus YMR277W, strain FCP1, stronger effect = lower value 0.746 | locus YNL006W, strain LST8, stronger effect = lower value 0.754 | locus YNL020C, strain ARK1, stronger effect = lower value 0.412 | locus YNL161W, strain CBK1, stronger effect = lower value 0.737 | locus YNL183C, strain NPR1, stronger effect = lower value 0.22 | locus YNL207W, strain RIO2, stronger effect = lower value 0.757 | locus YNL222W, strain SSU72, stronger effect = lower value 0.734 | locus YNL307C, strain MCK1 (second series), stronger effect = lower value 0.323 | locus YOL078W, strain AVO1, stronger effect = lower value 0.71 | locus YOL136C, strain PFK27, stronger effect = lower value 0.316 | locus YOR061W, strain CKA2, stronger effect = lower value 0.498 | locus YOR119C, strain RIO1, stronger effect = lower value 0.334 | locus YOR231W, strain MKK1, stronger effect = lower value 0.255 | locus YOR329C, strain SCD5, stronger effect = lower value 0.759 | locus YPL031C, strain PHO85, stronger effect = lower value 0.268 | locus YPL153C, strain RAD53, stronger effect = lower value 0.273 | locus YPL204W, strain HRR25, stronger effect = lower value 0.282 | locus YPL209C, strain IPL1, stronger effect = lower value 0.778 | locus YPL256C, strain CLN2, stronger effect = lower value 0.299 | locus YPR025C, strain CCL1, stronger effect = lower value 0.764 | locus YPR106W, strain ISR1, stronger effect = lower value 0.864 | strain NNK1, stronger effect = lower value 0.824 | strain TSCII, stronger effect = lower value 0.643
